In PubChem BioAssay (NCATS):
Results filed as inconclusive are left out. Values without a mark were called inactive. Activity calls are given as the source filed them. Unless noted, the call rests on the fitted dose curve; in most records, active means well fitted curve in either direction with a large enough effect (not every such curve was filed as active); inconclusive means small, poorly fitted or top-dose-only effect, or another doubt; inactive means flat fitted curve, though single readings scatter.

tested on: not listed separately; experiment: AP1 Signaling Pathway (AID 357); conditions: ME-180 (cervical carcinoma) AP-1-bla reporter, EGF-induced, beta-lactamase ratio, 5 h; at 7.69 µM (top of the series) unless noted;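 further: ME-180 reporter cells stimulated with EGF at its EC50 level; on the % scale 0 is the no-effect control and ±100 the full control effect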
Method in brief: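 In this screen, ME-180 cells in Opti-MEM with 0.5% dialyzed FBS received EC50 EGF and compound titrations for 5 h. AP-1 reporter beta-lactamase was detected via CCF4 ratio, giving AC50 for positive and negative modulators.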

Compound	activity change, negative = inhibition
Clc1ccccc1-c1nc(-n2ccnc2)c2ccccc2n1	-5.23%
COc1ccccc1CNc1ncncc1-c1ccccc1C(F)(F)F	-7.72%
c1ccc(Nc2nc(-c3cccnc3)nc3ccccc23)cc1	6.52%
c1ccc(CNc2nc(-c3cccnc3)nc3ccccc23)cc1	-20.2%
CN(C)c1ncc2nc(CCc3ccccc3)c(=O)n(CCc3ccccc3)c2n1	-11.1%
COc1ccc(-n2c(=O)c(-c3cccs3)nc3cnc(N4CCN(C)CC4)nc32)cc1	8.48%
CCC(C)n1ncn(-c2ccc(N3CCN(c4ccc(OCC5COC(Cn6cncn6)(c6ccc(Cl)cc6Cl)O5)cc4)CC3)cc2)c1=O (centres undefined)	-2.36% [at 17.2 µM]
CCNc1ncc2ncc(=O)n(Cc3cccc(OC)c3)c2n1	-7.38%
CCNc1ncc2nc(CCc3ccccc3)c(=O)n(Cc3cccc(OC)c3)c2n1	16.5%
Cn1c(=O)c(-c2ccccc2)nc2cnc(N3CCOCC3)nc21	-2.38%
Cn1c(=O)c(-c2ccc(Cl)cc2)nc2cncnc21	-6.64%
COc1cccc(Cn2c(=O)c(CCc3ccccc3)nc3cnc(N(C)C)nc32)c1	-2.39%
c1ccc2c(NCCN3CCOCC3)nc(-c3ccoc3)nc2c1	1.61%
Cc1nc2cnc(N3CCN(C)CC3)nc2n(CCc2ccccc2)c1=O	0.08%
CN(C)c1ncc2nc(CCc3ccccc3)c(=O)n(CCC#N)c2n1	-11%

target: Cytochrome P450 1A2 (Homo sapiens) (UniProt P05177); experiment: p450-cyp1a2 (AID 410; calls by dose curve; further: potency means the concentration at half of the fitted maximal effect); conditions: recombinant CYP1A2, luciferin-ME demethylation, luminescence; series mostly up to 57 µM
Method in brief: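 Luminescent demethylation readout: Luciferin-ME (100uM, equal to Km) turned over by 20nM CYP1A2 for 60 min at room temperature after NADPH regeneration addition, following 10 min compound preincubation. Normalization used 57 uM furafylline as full inhibition.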

Sequence of Cytochrome P450 1A2 (Homo sapiens) (P05177 whole entry, looked up): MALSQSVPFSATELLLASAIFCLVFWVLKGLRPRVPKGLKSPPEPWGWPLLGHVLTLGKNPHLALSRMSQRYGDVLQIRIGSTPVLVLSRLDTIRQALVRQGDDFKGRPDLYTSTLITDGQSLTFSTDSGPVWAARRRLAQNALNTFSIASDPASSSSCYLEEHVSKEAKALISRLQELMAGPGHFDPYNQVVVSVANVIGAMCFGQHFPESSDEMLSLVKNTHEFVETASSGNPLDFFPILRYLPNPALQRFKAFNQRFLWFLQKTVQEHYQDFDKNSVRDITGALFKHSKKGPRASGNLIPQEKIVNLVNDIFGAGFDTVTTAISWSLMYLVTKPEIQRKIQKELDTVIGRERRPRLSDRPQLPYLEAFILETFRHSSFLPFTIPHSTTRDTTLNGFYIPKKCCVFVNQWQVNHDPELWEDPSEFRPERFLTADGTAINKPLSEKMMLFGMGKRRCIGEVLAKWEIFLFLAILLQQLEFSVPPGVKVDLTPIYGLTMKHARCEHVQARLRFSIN

Compound	Potency
Clc1ccccc1-c1nc(-n2ccnc2)c2ccccc2n1	0.158 µM (active)
COc1ccccc1CNc1ncncc1-c1ccccc1C(F)(F)F	15.8 µM (active)
c1ccc(Nc2nc(-c3cccnc3)nc3ccccc23)cc1	0.398 µM (active)
c1ccc(CNc2nc(-c3cccnc3)nc3ccccc23)cc1	0.398 µM (active)
CN(C)c1ncc2nc(CCc3ccccc3)c(=O)n(CCc3ccccc3)c2n1	6.31 µM (active)
COc1ccc(-n2c(=O)c(-c3cccs3)nc3cnc(N4CCN(C)CC4)nc32)cc1	2.51 µM (active)
CCNc1ncc2ncc(=O)n(Cc3cccc(OC)c3)c2n1	3.98 µM (active)
CCNc1ncc2nc(CCc3ccccc3)c(=O)n(Cc3cccc(OC)c3)c2n1	12.6 µM (active)
Cn1c(=O)c(-c2ccccc2)nc2cnc(N3CCOCC3)nc21	2 µM (active)
Cn1c(=O)c(-c2ccc(Cl)cc2)nc2cncnc21	0.0251 µM (active)
COc1cccc(Cn2c(=O)c(CCc3ccccc3)nc3cnc(N(C)C)nc32)c1	15.8 µM (active)
c1ccc2c(NCCN3CCOCC3)nc(-c3ccoc3)nc2c1	5.01 µM (active)
Cc1nc2cnc(N3CCN(C)CC3)nc2n(CCc2ccccc2)c1=O	10 µM (active)
CN(C)c1ncc2nc(CCc3ccccc3)c(=O)n(CCC#N)c2n1	2 µM (active)
